Measurements published in paper PMC7819943, “Rice protein-binding microarrays: a tool to detect cis-acting elements near promoter regions in rice”.
The full ranking holds about 68,000 sequences; the median of “fluorescence intensity (a.u.)” is about 9,100, and the highest 2% start at about 16,000. For the sample, the highest values were picked, then their nearest neighbours and some sequences at random.

Each sequence was assayed against OsWRKY34 (Oryza sativa, UniProt Q0JBA9 1-250) (assay: protein-binding microarray (RPBM); PBS, 2% BSA, 51.3 ng/ul salmon testes DNA, 50 uM zinc acetate, 200 nM TF, 25 C, 1 h; high values mean tight binding). Settings: protein: recombinant; tags: N-terminal polyhistidine and DsRed monomer fusion (pET32a); label: CyDye5-dUTP incorporated in the synthesized complementary strand; 3' TTTTT single-stranded linker to array surface; dsDNA, one strand shown.
Chain of OsWRKY34 (Q0JBA9 entry or part of it): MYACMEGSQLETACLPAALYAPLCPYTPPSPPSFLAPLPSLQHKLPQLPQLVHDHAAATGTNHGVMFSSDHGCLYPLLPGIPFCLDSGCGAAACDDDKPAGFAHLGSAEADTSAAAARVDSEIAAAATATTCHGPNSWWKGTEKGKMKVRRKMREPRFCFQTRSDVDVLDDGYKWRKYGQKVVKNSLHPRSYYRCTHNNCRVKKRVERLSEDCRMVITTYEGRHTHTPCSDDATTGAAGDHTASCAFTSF
In short: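 A custom Agilent array was converted to double-stranded form by primer extension with Cy5-dUTP and blocked with 2% BSA. Protein at 200 nM in PBS with 2% BSA, salmon testes DNA and 50 µM zinc acetate was applied for 1 h at 25 °C, followed by washing. The proteins were polyhistidine–DsRed N-terminal fusions of transcription factors, expressed in E. coli BL21-CodonPlus and Ni–NTA-purified. The binding signal is per-feature fluorescence intensity (arbitrary units) from an Axon 4000B scanner.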

First: ACAACGCATTTCCATTTCTACTCTGCCCCTGGTAAATTACCGGAGTCACCTAGTGCAG
Second: ACTGCCTTACCTGTTCATCTTCCAAACTGATTTGGTTTGTCGGAGTCACCTAGTGCAG
The binding signal of the first is higher: 12400 fluorescence intensity (a.u.) for the first, 9370 fluorescence intensity (a.u.) for the second.

First: AAACAATTATCTAAAAACCTCACTATTAATAGAGAGATTCCGGAGTCACCTAGTGCAG
Second: ACGGCACCTCATAGATTATTCCGTCCGTTCCAACAACCTCCGGAGTCACCTAGTGCAG
The binding signal of the first is higher: 38700 fluorescence intensity (a.u.) for the first, 8320 fluorescence intensity (a.u.) for the second.

Compared with “ACAATTAACACACGTAAACACTATCTGCTATTGTAAAAAACGGAGTCACCTAGTGCAG”, “ACTTTTTATACGCAACTTTCATTGCATATATTTTACTTTTCGGAGTCACCTAGTGCAG” is higher in binding signal: 8460 fluorescence intensity (a.u.) for the first, 9540 fluorescence intensity (a.u.) for the second.

Compared with “GGGTTGGTTTGGTTTGGTTGCTTCTTCTCTGCTTCAACGGCGGAGTCACCTAGTGCAG”, “ACCTTCTTACCCACTCCACCCACTGACAACGTTGGCCACCCGGAGTCACCTAGTGCAG” is lower in binding signal: 40000 fluorescence intensity (a.u.) for the first, 9360 fluorescence intensity (a.u.) for the second.

Going from “TGGTTTGGTTTGCTTCTTCTCTGCTTCAACGGTTGGTCGACGGAGTCACCTAGTGCAG” to “TATATAACACAAAATAAGATCAACGTTGACCCGGGTTGACCGGAGTCACCTAGTGCAG”, the binding signal falls from 16900 fluorescence intensity (a.u.) to 10200 fluorescence intensity (a.u.).

First: CAACGTTGACCCGGGTTGACCCACGGTTCTTCAACAAATGCGGAGTCACCTAGTGCAG
Second: AAGAATTTTGCTTTGGTTCAACCTTTTTTCTCTTCTTTCTCGGAGTCACCTAGTGCAG
The binding signal of the first is higher: 20700 fluorescence intensity (a.u.) for the first, 11300 fluorescence intensity (a.u.) for the second.

Compared with “TGTGTTGCTCTCTCTTCACTTGGTTGGCGGCGGCGCTGCGCGGAGTCACCTAGTGCAG”, “CTGTAGTGTTGCTTGGTTTCTCTTTTTTGCCTCTTCACGGCGGAGTCACCTAGTGCAG” is higher in binding signal: 8060 fluorescence intensity (a.u.) for the first, 13200 fluorescence intensity (a.u.) for the second.

Going from “ATCTCAATGAGTTGGTCGTTTGCTGCTTCTCTATAGTGAACGGAGTCACCTAGTGCAG” to “CCGTTCGCCACGTCCATCCGTTTTCTGTGCCATAGGCAGGCGGAGTCACCTAGTGCAG”, the binding signal rises from 9140 fluorescence intensity (a.u.) to 9340 fluorescence intensity (a.u.).

Compared with “GCGTGCTAAACCCTTGTGATCCGTGTATTTAACCACCTTCCGGAGTCACCTAGTGCAG”, “ATTGGATCGGATCAGATCCCTTTTGCGCACCACTCGCCTTCGGAGTCACCTAGTGCAG” is lower in binding signal: 11700 fluorescence intensity (a.u.) for the first, 8750 fluorescence intensity (a.u.) for the second.

Compared with “TCGAGGAGTGGATGGACGGATGGGTGGGTCATCACTGGTCCGGAGTCACCTAGTGCAG”, “CCTCACGCAATTCCACAACTGCTGCTCCCACCCTCATCAGCGGAGTCACCTAGTGCAG” is higher in binding signal: 8840 fluorescence intensity (a.u.) for the first, 9580 fluorescence intensity (a.u.) for the second.

First: TTTGCAATATCAGGGGTGTGTTACATATGTATTTCGATTTCGGAGTCACCTAGTGCAG
Second: TCTACCCGCCTTCCTTTTAGTCCCCGCGTCTCCACAAAATCGGAGTCACCTAGTGCAG
The binding signal of the first is higher: 12400 fluorescence intensity (a.u.) for the first, 10100 fluorescence intensity (a.u.) for the second.

First: TATTTTCCGTGTGTACCGTTCCGGTTATCAATACCAGCGCCGGAGTCACCTAGTGCAG
Second: GCCATCAAGCTACGCCATTCAGCATTGCAACGACGACGTCCGGAGTCACCTAGTGCAG
The binding signal of the first is lower: 8380 fluorescence intensity (a.u.) for the first, 64300 fluorescence intensity (a.u.) for the second.

Going from “TCATCCCACCGACGTCAGCAAGCCATCGCCATCAAGCCCACGGAGTCACCTAGTGCAG” to “CAGCCGCCCTACGTCAGCCAAGTCCAACGACAACGCCCAACGGAGTCACCTAGTGCAG”, the binding signal falls from 9760 fluorescence intensity (a.u.) to 8200 fluorescence intensity (a.u.).

Compared with “ACCTCTGCTGATTCTTCTTGCTGTTTCTTTGTTGCGCATTCGGAGTCACCTAGTGCAG”, “CACCTCGCGCCGCGCCCCATCCTTATCGTCATGACACGCCCGGAGTCACCTAGTGCAG” is lower in binding signal: 11500 fluorescence intensity (a.u.) for the first, 8810 fluorescence intensity (a.u.) for the second.

Compared with “GGTTTTTTTTGGATTTATTGCTTTGTCACGTCTGGATCGTCGGAGTCACCTAGTGCAG”, “TGGAGAGCGTTGCTTTTTTTGGGCGGGTTTGGATTTTTATCGGAGTCACCTAGTGCAG” is higher in binding signal: 20500 fluorescence intensity (a.u.) for the first, 21600 fluorescence intensity (a.u.) for the second.

Going from “TTGCTTGTCTGTTTGTTTTATTTATTTATGACGTCATTATCGGAGTCACCTAGTGCAG” to “GTTGGTTTTGGGGTTTTGGAGCGTTGCGGATTGCCACGGCCGGAGTCACCTAGTGCAG”, the binding signal falls from 12600 fluorescence intensity (a.u.) to 10300 fluorescence intensity (a.u.).

Compared with “AACTCTGGCACGATTTTTTTTATTGCAGTTTTCGTCGGATCGGAGTCACCTAGTGCAG”, “TCTTAGTATCCTTGGTTGTTGGATTTTTAGTTTGCTTTATCGGAGTCACCTAGTGCAG” is lower in binding signal: 11400 fluorescence intensity (a.u.) for the first, 9350 fluorescence intensity (a.u.) for the second.

Going from “GAGGAGCTCGCCAATTGTTCCGCGTCATATCGCCAGCTCTCGGAGTCACCTAGTGCAG” to “AACCTCTCATTTAATAAGATTCATCACAGTCTTTTTTTTTCGGAGTCACCTAGTGCAG”, the binding signal rises from 9060 fluorescence intensity (a.u.) to 9990 fluorescence intensity (a.u.).

First: GACTTGATTTTTTTTCTTAATTTGACCTTTTAATTTCAAACGGAGTCACCTAGTGCAG
Second: GATTCTAGTCAAATTTCTTTTAATTTTGACTACGTTTATACGGAGTCACCTAGTGCAG
The binding signal of the first is lower: 8080 fluorescence intensity (a.u.) for the first, 11200 fluorescence intensity (a.u.) for the second.

Compared with “CCTCTAAATTTTAAGATTTTTTTAATCATTTTACCATTTTCGGAGTCACCTAGTGCAG”, “GTCATTTTGTCTTTTTCTCTAAGTCAAACTTCTTTAATTTCGGAGTCACCTAGTGCAG” is lower in binding signal: 65200 fluorescence intensity (a.u.) for the first, 10900 fluorescence intensity (a.u.) for the second.

Compared with “AGTAATTTGACTTTTTCCTTAATCAAACTTCTTTAAGTTTCGGAGTCACCTAGTGCAG”, “ATAGTTGGTGTGTTTATGTAGACTTATTCTATTTTGACGTCGGAGTCACCTAGTGCAG” is lower in binding signal: 10600 fluorescence intensity (a.u.) for the first, 10400 fluorescence intensity (a.u.) for the second.

Compared with “GTTGCTGGTTTTGTTAGTTTGGTGACCTTGACTTGTAAGACGGAGTCACCTAGTGCAG”, “TCGTTGACTTTTTTCTTAGTCAAATTTCTTTAAGTTTGACCGGAGTCACCTAGTGCAG” is higher in binding signal: 8670 fluorescence intensity (a.u.) for the first, 42400 fluorescence intensity (a.u.) for the second.

First: TCATTTTGACTTTTTTTAGTCAAACTCTTTTAATTTTAATCGGAGTCACCTAGTGCAG
Second: TACCATTTCTTTCTTGCTTTTTTAATGCCTAAATCATCTTCGGAGTCACCTAGTGCAG
The binding signal of the first is higher: 19600 fluorescence intensity (a.u.) for the first, 8050 fluorescence intensity (a.u.) for the second.

Going from “AGGAGCCAGACTTAGTTGGTGTAAGCCATTTACTAGTTGACGGAGTCACCTAGTGCAG” to “CCCTATCCATTAATTACTCGCTTCGTGGTCGGAATCCATGCGGAGTCACCTAGTGCAG”, the binding signal falls from 22800 fluorescence intensity (a.u.) to 8200 fluorescence intensity (a.u.).

First: TGCTGCTGGTTACTTGTATTAATACATTATAGAAAATGAGCGGAGTCACCTAGTGCAG
Second: AACTCTTTCTGCCCACTTCCTCAACCCATGCTTATCTACCCGGAGTCACCTAGTGCAG
The binding signal of the first is lower: 8070 fluorescence intensity (a.u.) for the first, 8240 fluorescence intensity (a.u.) for the second.

First: TGAGAAGCACCGCTCTCTCCTGCACCCGTCTCACGTGCACCGGAGTCACCTAGTGCAG
Second: TCACCTGATCAAGTACGCGTTTTTGGCCCTCAAAAGTATTCGGAGTCACCTAGTGCAG
The binding signal of the first is higher: 8300 fluorescence intensity (a.u.) for the first, 8120 fluorescence intensity (a.u.) for the second.

First: ACTAGGGTTCTCTTCTCACTCCATCGCTAGCGGCGGCTCACGGAGTCACCTAGTGCAG
Second: TAATGGGATGGGTGAAAAGTTATTGTTTTTGGTAGGCCTTCGGAGTCACCTAGTGCAG
The binding signal of the first is lower: 8340 fluorescence intensity (a.u.) for the first, 9640 fluorescence intensity (a.u.) for the second.
